# Measurements reported in the supplement of paper PMC8728848.
# Only a selection was taken, and the strongest signals are over-represented in it overall.
# How the values were obtained:
# Assay in all cases: glycan array binding signal (z-score within array); higher = stronger binding
# Settings in all cases: glycan notation: IUPAC condensed, linker removed
# [1] = molecular target: Man(a1-3)[Man(a1-6)]Man(b1-4)GlcNAc(b1-4)[Fuc(a1-6)]GlcNAc
# Procedure, shortened: (§1)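 Columns mapping to the same glycan were averaged after glycan names were converted to IUPAC-condensed notation. The data come from 3228 arrays in the Consortium for Functional Glycomics database, limited to those with an available protein sequence. Binding is reported as a within-array Z-score averaged across arrays of one protein sequence and across linkers.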
# MurNAc(b1-4)GlcNAc = molecular target: MurNAc(b1-4)GlcNAc
# Procedure, shortened: as §1
# [2] = molecular target: Neu5Ac(a2-3)Gal(b1-3)GalNAc(b1-4)[Neu5Ac(a2-3)]Gal(b1-4)Glc
# Procedure, shortened: as §1
# [3] = molecular target: Neu5Ac(a2-3)Gal(b1-3)GlcNAc(b1-2)Man(a1-3)[GlcNAc(b1-4)][Neu5Ac(a2-3)Gal(b1-3)GlcNAc(b1-2)Man(a1-6)]Man(b1-4)GlcNAc(b1-4)GlcNAc
# Procedure, shortened: as §1
# [4] = molecular target: Neu5Ac(a2-3)Gal(b1-3)[Fuc(a1-4)]GlcNAc(b1-3)Gal(b1-3)[Fuc(a1-4)]GlcNAc
# Procedure, shortened: as §1
# [5] = molecular target: Neu5Ac(a2-3)Gal(b1-4)GlcNAc(b1-3)Gal(b1-4)GlcNAc(b1-3)GalNAc
# Procedure, shortened: as §1
# [6] = molecular target: Neu5Ac(a2-3)Gal(b1-4)GlcNAc(b1-3)Gal(b1-4)GlcNAc(b1-3)[Neu5Ac(a2-3)Gal(b1-4)GlcNAc(b1-3)Gal(b1-4)GlcNAc(b1-6)]GalNAc
# Procedure, shortened: as §1
# [7] = molecular target: Neu5Ac(a2-3)Gal(b1-4)GlcNAc(b1-6)GalNAc
# Procedure, shortened: as §1
# [8] = molecular target: Neu5Ac(a2-3)Gal(b1-4)GlcNAc(b1-6)[Gal(b1-3)]GalNAc
# Procedure, shortened: as §1
# [9] = molecular target: Neu5Ac(a2-3)Gal(b1-4)GlcNAc(b1-6)[Neu5Ac(a2-3)Gal(b1-3)]GalNAc
# Procedure, shortened: as §1
# [10] = molecular target: Neu5Ac(a2-3)Gal(b1-4)GlcNAc6S
# Procedure, shortened: as §1
# [11] = molecular target: Neu5Ac(a2-6)Gal(b1-4)GlcNAc(b1-2)Man(a1-3)[Neu5Ac(a2-6)Gal(b1-4)GlcNAc(b1-2)Man(a1-6)]Man(b1-4)GlcNAc(b1-4)[Fuc(a1-6)]GlcNAc
# Procedure, shortened: as §1
# [12] = molecular target: Neu5Ac(a2-6)Gal(b1-4)GlcNAc(b1-3)Gal(b1-3)GlcNAc
# Procedure, shortened: as §1
# [13] = molecular target: Neu5Ac(a2-8)Neu5Ac(a2-3)Gal(b1-4)Glc
# Procedure, shortened: as §1
# [14] = molecular target: Neu5Ac(a2-8)Neu5Ac(a2-3)[GalNAc(b1-4)]Gal(b1-4)Glc
# Procedure, shortened: as §1
# [15] = molecular target: Neu5Gc(b2-6)Gal(b1-4)GlcNAc
# Procedure, shortened: as §1
binder,measurement,setting,value
APVPVTKLVCDGDTYKCTAYLDFGDGRWVAQWDTNVFHTG [PhoSpL (Pholiota squarrosa)],glycan array binding signal (z-score),[1],6.32
same,glycan array binding signal (z-score),MurNAc(b1-4)GlcNAc,-0.337
same,glycan array binding signal (z-score),[2],0.143
same,glycan array binding signal (z-score),[3],-0.151
same,glycan array binding signal (z-score),[4],-0.57
same,glycan array binding signal (z-score),[5],0.1
same,glycan array binding signal (z-score),[6],-0.169
same,glycan array binding signal (z-score),[7],-0.386
same,glycan array binding signal (z-score),[8],0.254
same,glycan array binding signal (z-score),[9],-0.322
same,glycan array binding signal (z-score),[10],0.087
same,glycan array binding signal (z-score),[11],4.01
same,glycan array binding signal (z-score),[12],-0.422
same,glycan array binding signal (z-score),[13],-0.197
same,glycan array binding signal (z-score),[14],-0.373
same,glycan array binding signal (z-score),[15],0.132
